Here are results for 59 compounds from PubChem BioAssay AID504577 (NMMLSC, 2011).

The campaign covered roughly 350,000 compounds. About 1,300 (0.37%) were called active. This is one part of a sample in which actives are shown more often than they occur. Unmarked numbers belong to inactive results. No stated cut-off is given here; in the data, active means response mostly above about 7.3% (no sharp cut-off); inactive means mostly below about 5.4%.

The assay in a line: yeast vacuolar ATPase proton transport modulators – pHLuorin cytosolic pH fluorescence, primary screen (AID 504577). Further: actives read high. As to conditions: S. cerevisiae, at 10 µM, stronger effect = higher value.
Regarding `COc1ccc(N2CCN(C(=O)CCNC(=O)c3ccc(Br)cc3)CC2)cc1`, the response was -3.69%.

Turning to `COc1ccc(S(=O)(=O)N2CCOC23CCN(S(=O)(=O)c2ccc([N+](=O)[O-])cc2)CC3)cc1`, the response was 1.58%.

With `COc1cc(C2c3cc4c(cc3C(O)C3COC(=O)C23)OCO4)cc(OC)c1OC` (centres undefined), the response was 1.36%.

`CCc1nnc(NC(=O)c2cccc(S(=O)(=O)N(C)c3ccc(OC)cc3)c2)s1`: the response was 3.85%.

For the compound `CCOC(=O)C(C)n1cnc2c(nnn2-c2cccc(OC)c2)c1=O` (centres undefined), the response is 1.26%.

On to `Nc1nc(O)c(CC(=O)O)s1`, for which the response was 4.17%.

With `CC(C)(C)c1cnnn1-c1ccc([N+](=O)[O-])cc1`, the response was 1.62%.

As to `COc1ccc(C(=O)NC2CC2)cc1OC1CCN(Cc2ccc(SC)cc2)CC1`, the response is -0.55%.

As for `O=C(C1=C[C@H](C2CC2)C[C@H](OCc2ccc(CO)cc2)O1)N1CCN(Cc2ccccc2)CC1`, the response was 10.9% (active).

On to `Cc1nc2ccccc2c(=O)n1-c1ccc(NS(=O)(=O)c2ccc(F)cc2F)cc1`, for which the response was 15.7% (active).

For `O=C(CC(n1cncn1)C(Cl)(Cl)Cl)c1ccc([N+](=O)[O-])cc1` (centres undefined), the response was 4.51%.

Turning to `CSc1sc(C)cc1C1C(C#N)=C(N)N(c2cccnc2)C2=C1C(=O)CCC2` (centres undefined), the response was -0.16%.

With `CC1=NOC(=O)/C1=C\c1ccccc1`, the response was 17.2% (active).

As to `Cc1cc(=O)n2nc(N3CCCC3C(=O)NCCCN3CC(C)CC(C)C3)sc2n1` (centres undefined), the response is -2.96%.

As for `CN(c1ccccn1)c1ncnc2[nH]ncc12`, the response was 15.2% (active).

As to `COc1cc(/C=C2/C(=O)ON=C2C)ccc1OCc1ccccc1F`, the response was 2.69%.

Take `Cc1ccc(NC(=O)NC(=O)c2ccccc2)cc1F`: the response was -0.67%.

For `Cc1ccc(NC(=O)CSc2sc3c(O)cc(=O)[nH]c3c2C#N)cc1C`, the response was 2.04%.

`Cc1c(Cl)cccc1NC(=O)[C@@]1(CC(=O)O)CC(/C=C/c2ccccc2)=NO1`: the response is -1.98%.

As for `COc1ccc(/C=N/NC(=O)Cn2cc(C(F)(F)F)ccc2=O)cc1`, the response is -4.67%.

In the case of `CC(C)=CCCC1(C)C=Cc2c(ccc3c2[nH]c2cc(O)c(C)cc23)O1` (centres undefined), the response was -1.63%.

For the compound `COc1ccccc1CNC(=O)COc1ccc(C)nc1[N+](=O)[O-]`, the response is -0.89%.

Consider `COc1ccc(/C=N/NC(=O)c2cccc(C(F)(F)F)c2)cc1`, for which the response is 13.1% (active).

Turning to `COCCN(Cc1ccccc1)C(=O)Cc1ccc(S(=O)(=O)N2CCOCC2)s1`, the response is 0.76%.

`O=C(CSc1ccccc1)Nc1cccc(S(=O)(=O)N2CCOCC2)c1`: the response was 0.62%.

Consider `COc1cc(NC(=O)CSc2nnc3ccc(-c4ccncc4)nn23)cc(OC)c1`, for which the response is -1.89%.

Regarding `Cc1cc(C(=O)NC2CCN(Cc3ccccc3)CC2)n[nH]1`, the response was 4.4%.

With `COc1ccc(Cc2nnc(NC(=O)c3cc(OC)c(OC)c(OC)c3)s2)cc1OC`, the response is -0.03%.

`CCn1c(COc2ccccc2)nnc1SCC(=O)Nc1ccc2c(c1)OCCO2`: the response is -3.48%.

Turning to `CCOC(=O)CNC(=O)CSc1nc2cccnc2n1CC`, the response is 4.49%.

For `CCC(C)NC(=O)c1ccc(NC(=O)CC2SC(N3CCCCC3)=NC2=O)cc1` (centres undefined), the response is 1.4%.

As for `Cc1ccc(C2=NN(C)c3nc4ccccc4n3C2)cc1`, the response was 0.17%.

`CCOc1ccc(C(=O)CCC(=O)NC2=NCCS2)cc1`: the response is 13.1% (active).

Consider `O=C1c2ccccc2C(=O)N1CCCCCCN1C(=O)c2ccccc2C1=O`, for which the response is 9.59% (active).

For `CCOc1ccccc1NC(=O)C1CCN(S(=O)(=O)c2c(C)nn(C)c2C)CC1`, the response was -3.78%.

For `Cc1cccc(C(=O)Nc2ccc3c(c2)C(=O)N(CC(C)C)C3=O)c1`, the response was -0.72%.

As for `CCN(CC)CCN(C(=O)c1cccc([N+](=O)[O-])c1)c1nc2ccc(OC)cc2s1`, the response is -1.21%.

Regarding `COc1cccc(C(=O)Oc2cc(C)[nH]c(=O)c2[N+](=O)[O-])c1`, the response was 0.78%.

In the case of `O=C(O)c1ccc(-n2cccc2)cc1O`, the response was -0.56%.

Consider `CCOC(=O)CC1COCCN1C(=O)c1cc(COc2ccc(F)c(F)c2)on1` (centres undefined), for which the response was 0.12%.

For `O=C(CNC(=O)c1cc(S(=O)(=O)N2CCOCC2)ccc1N1CCCC1)Nc1ccc(F)c(F)c1`, the response is -1.89%.

In the case of `COc1ccc(CCN2C(=O)N(c3ccc(OC)cc3)C(=O)C2CC(=O)Nc2ccc(OC)cc2)cc1` (centres undefined), the response was 9.93% (active).

`Cc1ccc2nc(SCC(=O)NC3CCCC3)[nH]c2c1`: the response was 1.94%.

Take `Nn1c(SCc2ccccc2)nnc1C1CCCCC1`: the response was -2.46%.

With `O=C(COc1cc2oc(=O)c3c(c2cc1Cl)CCC3)NCCCN1CCOCC1`, the response is 9.9% (active).

Take `O=C(C[C@@H]1C/C=C\CCC(=O)OC[C@@H]2CCCN2C1=O)NCCO`: the response is -3.85%.

Turning to `Cc1cc(C#N)c(SCC(N)=O)nc1-c1ccc(F)cc1`, the response was 1.45%.

Take `CCN(CC)CC(=O)Nc1nn(-c2ccccc2)nc1C(N)=O`: the response was 6.52%.

Consider `O=C(c1ccc(Cn2cc([N+](=O)[O-])cn2)o1)N1CCCC1`, for which the response is -2.73%.

In the case of `OC1CN=C2Sc3ccccc3N2C1` (centres undefined), the response was 3.08%.

In the case of `Fc1cccc(CSc2nnc3ccc(-c4ccncc4)nn23)c1`, the response is 30.5% (active).

For the compound `CC(C)(C)C(=O)COC(=O)c1cc(S(=O)(=O)N2CCCCC2)ccc1N1CCOCC1`, the response was 5.71%.

Turning to `Cc1csc(NC(=O)CSc2nc(=O)cc(N)n2-c2ccc(F)cc2)n1`, the response was 1.91%.

In the case of `Cc1cc(OC(=O)c2ccccc2)c([N+](=O)[O-])c(=O)[nH]1`, the response is 11.5% (active).

For `O=C(OCCOc1ccccc1Cl)c1cc(S(=O)(=O)N2CCCCC2)ccc1N1CCOCC1`, the response was -0.35%.

For `CCCCn1c(N)c(N(CCOC)C(=O)c2oc3ccc(OC)cc3c2C)c(=O)[nH]c1=O`, the response was 0.93%.

`COC(=O)c1c(-c2ccc(C)cc2)csc1N`: the response is 6.85% (active).

Turning to `COC(=O)c1c(NC(=O)CN2CCN(S(=O)(=O)c3ccccc3[N+](=O)[O-])CC2)sc2c1CCC(C)C2` (centres undefined), the response is -0.77%.

Turning to `O=C(NCC1CCCCC1)c1cc(S(=O)(=O)N2CCCCC2)ccc1N1CCOCC1`, the response is 11.1% (active).
